The values below come from PubChem BioAssay (NCATS).

Unmarked numbers belong to inactive results. Records with an inconclusive call do not appear. Calls of active or inactive are those of the source. Unless noted, the call rests on the fitted dose curve; in most records, active means well fitted curve in the direction sought with a large enough effect; inconclusive means small, poorly fitted or top-dose-only effect, or another doubt; inactive means no such curve, though single readings can be large; an effect the other way counts as inactive or inconclusive.

Assay [1] can be described thus: S16 Schwann cell PMP22 intronic element firefly luciferase assay (AID 624032).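 Further: plate controls were DMSO for no effect and PTC124 positive control mean for full effect; nearly all actives have a fitted effect of over 30% in size.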 In a few lines: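 Rat S16 Schwann cells stably carrying firefly luciferase driven by a PMP22 intronic element, in 10% FBS, treated 24 h at 37 C. ONE-Glo luminescence normalized to PTC124 control and DMSO (0%); curves classed by r2, magnitude and activity.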
The subject of another assay is 7G8. Put plainly: qHTS profiling for inhibitors of Plasmodium falciparum proliferation (AID 504749). Further: nearly all actives have a fitted effect of over 60% in size. Further: potency means the concentration at half of the fitted maximal effect. Particulars: P. falciparum in erythrocytes, SYBR Green DNA, 72 h; series mostly up to 12.8 µM. Put shortly: (§1)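 Each compound contacts P. falciparum-infected red blood cells for 72 h at 37 C; lysis buffer (Tris, EDTA, saponin, Triton X, SYBR Green I) is added and fluorescence measured next morning; values normalized to controls.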

Another assay concerns CP194. The assay is described as above. Particulars: P. falciparum in erythrocytes, SYBR Green DNA, 72 h; series mostly up to 12.8 µM. In a few lines:
as §1

The next assay concerns CP211. Described as above. Particulars: P. falciparum in erythrocytes, SYBR Green DNA, 72 h; series mostly up to 12.8 µM. Put shortly:
as §1

The subject of a further assay is CP215. The description is as above. Particulars: P. falciparum in erythrocytes, SYBR Green DNA, 72 h; series mostly up to 12.8 µM. In a few lines: as §1
The subject of the next assay is CP291. The assay is described as above. Particulars: P. falciparum in erythrocytes, SYBR Green DNA, 72 h; series mostly up to 12.8 µM. In a few lines:
as §1

Another assay has as its system CP335. The description is as above. Particulars: P. falciparum in erythrocytes, SYBR Green DNA, 72 h; series mostly up to 12.8 µM. In a few lines:
as §1

Another assay deals with GB4. Described as above. Particulars: P. falciparum in erythrocytes, SYBR Green DNA, 72 h; series mostly up to 12.8 µM. Put shortly:
as §1

A further assay relates to PC26. The assay is described as above. Particulars: P. falciparum in erythrocytes, SYBR Green DNA, 72 h; series mostly up to 12.8 µM. Put shortly: as §1
Assay [2] is described as follows: S16 Schwann cell PMP22 intronic element beta-lactamase assay (AID 624044; calls by dose curve;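 further: 0% = DMSO and -100% = potassium clavulanate positive control; nearly all actives have a fitted effect of over 15% in size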). Put shortly: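 Beta-lactamase reporter under a PMP22 intronic regulatory element in stable S16 rat Schwann cells; 24 h compound exposure. 460 nm blue signal normalized between DMSO (0%) and potassium clavulanate, with 535 nm FRET tracking viability; curves classed by r2 and response.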
For a further assay, the system named is AA1029. Put plainly: qHTS profiling for inhibitors of Plasmodium falciparum proliferation (AID 504749). Further: nearly all actives have a fitted effect of over 60% in size. Further: potency means the concentration at half of the fitted maximal effect. Particulars: P. falciparum in erythrocytes, SYBR Green DNA, 72 h; series mostly up to 12.8 µM. Put shortly: as §1
In the next assay the test system is P93_24. Described as above. Particulars: P. falciparum in erythrocytes, SYBR Green DNA, 72 h; series mostly up to 12.8 µM. In a few lines: as §1
A further assay deals with P94_40. The assay is described as above. Particulars: P. falciparum in erythrocytes, SYBR Green DNA, 72 h; series mostly up to 12.8 µM. In a few lines:
as §1

The test system of another assay is TAB109. The description is as above. Particulars: P. falciparum in erythrocytes, SYBR Green DNA, 72 h; series mostly up to 12.8 µM. Put shortly:
as §1

The target in assay [3] is Cytochrome P450 3A4 (Homo sapiens) (UniProt P08684). Put plainly: qHTS Assay for Activators of Cytochrome P450 3A4 (AID 885). Further: nearly all actives have a fitted effect of over 65% in size. Further: potency means the concentration at half of the fitted maximal effect. Put shortly:
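Human CYP3A4 dealkylates Luciferin-PPXE to luciferin, which luciferase detection converts to light. Substrate was at its KM (25uM), buffer 200mM KPO4, reaction 60 min at RT.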

For assay [4] the target is unchanged. The assay is described as follows: qHTS Assay for Inhibitors and Substrates of Cytochrome P450 3A4 (AID 884). Further: nearly all actives have a fitted effect of over 50% in size. Further: potency means the concentration at half of the fitted maximal effect. In a few lines:
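Luminescent readout of luciferin produced by CYP3A4 (20 nM) dealkylation of Luciferin-PPXE, 25 uM (its KM). NADPH-driven reaction ran 60 min at RT after 10 min compound preincubation; data scaled to 57 uM ketoconazole as 100% inhibition.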

A short description of assay [5]: Confirmation and Secondary Assay for Modulators of Hemoglobin Beta Chain Splicing at IVS2 705 locus (AID 930).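 Further: HeLa cells stably expressing the EGFP-705 splicing reporter; GFP fluorescence per well restored by corrected splicing of the IVS2-705 intron in EGFP; % of control where 0% means no effect.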 Put shortly: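 HeLa IVS2-705 EGFP reporter cells, 500/well, compound 2 d at 37C; correct splicing yields fluorescent EGFP. Control: 500 nM antisense PNA. Read-out: total peak GFP intensity.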
Assay [6] deals with Cytochrome P450 2C19 (Homo sapiens) (UniProt P33261). Put plainly: qHTS Assay for Inhibitors and Substrates of Cytochrome P450 2C19 (AID 899). Further: nearly all actives have a fitted effect of over 60% in size. Further: potency means the concentration at half of the fitted maximal effect. In a few lines: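 5 nM human CYP2C19 with 10uM Luciferin-H EGE (at KM) in 50mM KPO4, compound preincubated 10 min at 37C, then NADPH regeneration for 60 min at 37C. Luciferin read by luminescence after detection reagent; normalized to 57uM ketoconazole as full inhibition.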

In a further assay the test system is W2. The assay is described as follows: qHTS profiling for inhibitors of Plasmodium falciparum proliferation (AID 504749). Further: nearly all actives have a fitted effect of over 60% in size. Further: potency means the concentration at half of the fitted maximal effect. Particulars: P. falciparum in erythrocytes, SYBR Green DNA, 72 h; series mostly up to 12.8 µM. Put shortly:
as §1

A short description of assay [7]: qHTS Assay for Identification of Small Molecule Agonists for Hypoxia Response Element Signaling Pathway (AID 914; active means well fitted activation curve with a large enough effect in the signal ratio, with a control signal flat, not every such curve was filed as active; the % refers to the signal ratio; further: % of control where 0% means no effect). Particulars: ME-180 (cervical carcinoma) HRE-bla reporter, beta-lactamase ratio, CoCl2, 17 h; activation: hits give high values. Put shortly: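 HRE-bla ME-180 assay for agonist-like enhancement of an EC50 CoCl2 stimulus: 17 h at 37 degrees Celsius, CCF4 for 2.5 h, ratiometric 460/530 nm signal converted to %Activity and fitted to AC50.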

Cytochrome P450 2C19 (Homo sapiens), sequence (P33261 whole entry, looked up): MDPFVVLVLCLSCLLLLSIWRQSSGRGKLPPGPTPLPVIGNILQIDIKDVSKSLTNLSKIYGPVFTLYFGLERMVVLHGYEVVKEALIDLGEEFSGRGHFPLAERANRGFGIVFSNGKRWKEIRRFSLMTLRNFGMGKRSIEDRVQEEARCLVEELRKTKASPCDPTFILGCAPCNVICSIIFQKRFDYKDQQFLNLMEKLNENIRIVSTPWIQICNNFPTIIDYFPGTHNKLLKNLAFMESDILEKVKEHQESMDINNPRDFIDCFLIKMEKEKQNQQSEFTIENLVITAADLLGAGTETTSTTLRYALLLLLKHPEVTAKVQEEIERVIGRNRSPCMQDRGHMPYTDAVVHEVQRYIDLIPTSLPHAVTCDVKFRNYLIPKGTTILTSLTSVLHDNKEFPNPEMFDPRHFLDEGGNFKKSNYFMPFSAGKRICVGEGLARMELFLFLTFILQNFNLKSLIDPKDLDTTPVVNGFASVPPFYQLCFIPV
Cytochrome P450 3A4 (Homo sapiens), sequence (P08684 whole entry, looked up): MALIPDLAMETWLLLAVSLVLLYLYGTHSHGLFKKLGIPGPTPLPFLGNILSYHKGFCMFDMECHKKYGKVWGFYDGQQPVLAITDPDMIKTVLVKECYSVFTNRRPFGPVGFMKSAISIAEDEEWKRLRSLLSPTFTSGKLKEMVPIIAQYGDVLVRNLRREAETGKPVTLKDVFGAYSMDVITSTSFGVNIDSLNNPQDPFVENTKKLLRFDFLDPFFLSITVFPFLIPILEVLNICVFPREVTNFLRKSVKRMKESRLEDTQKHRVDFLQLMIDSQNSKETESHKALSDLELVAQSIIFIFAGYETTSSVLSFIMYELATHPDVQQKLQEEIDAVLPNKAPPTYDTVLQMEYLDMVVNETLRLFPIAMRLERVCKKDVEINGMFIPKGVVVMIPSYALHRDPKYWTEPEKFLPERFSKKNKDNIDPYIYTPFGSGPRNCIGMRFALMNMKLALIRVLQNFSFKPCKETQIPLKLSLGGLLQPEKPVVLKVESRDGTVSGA

On to `O=C1O[C@H](CN2CCOCC2)CN1/N=C\c1ccc([N+](=O)[O-])o1`, for which the Potency entry (in assay [1]; in the assay with CP194; with CP211; with CP215; with CP291; in the assay with CP335) was “inactive” in each case. Besides, the Potency entry in the assay on GB4 and in the assay on PC26 was “inactive” in each case. Further, in the assay with 7G8, the Potency was 3.55 µM (active).
Turning to `CC[C@H](Cc1c(I)cc(I)c(N)c1I)C(=O)O`, the Potency entry (in [2]; in the assay with 7G8; in the assay with AA1029; in the assay on CP194; with CP211; in the assay with CP215) was “inactive” throughout. For the same compound, the Potency result in the assay on CP291, with CP335, in the assay with GB4, with P93_24, in the assay on P94_40 and in the assay with PC26 was “inactive” throughout. Moreover, in the assay with TAB109, the Potency entry was “inactive”.
Regarding `CC[C@@H]1OC(=O)[C@H](C)[C@H](O[C@@H]2C[C@](C)(OC)[C@H](O)[C@H](C)O2)[C@H](C)[C@H](O[C@@H]2O[C@@H](C)C[C@@H](N(C)C)[C@@H]2O)[C@](C)(O)C[C@H](C)C(=O)[C@H](C)[C@H](O)[C@]1(C)O`, the Potency result in assay [3] was “inactive”.
On to `N#Cc1cccc(-c2cncnc2-n2ccnc2)c1`, for which the Potency in assay [4] is 2.51 µM (active). For the same compound, the Potency entry in assay [3] and in assay [5] was “inactive” each time.
Turning to `C#C[C@@]1(OC(C)=O)CC[C@@H]2[C@@H]3CCC4=C[C@@H](OC(C)=O)CC[C@H]4[C@H]3CC[C@]21C`, the Potency entry in assay [4] was “inactive”. In addition, in [3], the Potency was 5.01 µM (active).
For `Clc1ccc(CC[C@H](Cn2ccnc2)Sc2c(Cl)cccc2Cl)cc1`, the Potency entry in assay [3] and in assay [2] was “inactive” in each case. Besides, the Potency was 0.0025 µM (active) in assay [6]; 0.891 µM (active) in the assay with 7G8; 6.42 µM (active) in the assay on CP194; 5.73 µM (active) in the assay on CP291; 3.22 µM (active) in the assay on GB4; 2.24 µM (active) in the assay on P93_24. For the same compound, the figures for the Potency in the assay on PC26 and in the assay with W2 were 4.55 µM (active) and 2.03 µM (active), respectively.
Regarding `COc1cc2cc3c4cc(OC)c(OC)cc4cc[n+]3c(C)c2cc1OC`, the Potency in assay [4] was 15.8 µM (active). In addition, the Potency result in assay [3] and in assay [5] was “inactive” throughout.
On to `CO/N=C(\C(=O)N[C@@H]1C(=O)N2C(C(=O)O)=C(COC(N)=O)CS[C@@H]12)c1ccco1`, for which, in [7], the activation is 3.41%.
On to `C#C[C@@]1(O)CC[C@@H]2[C@@H]3CCC4=CC(=O)CC[C@@H]4[C@H]3CC[C@]21C`, for which the Potency in assay [6] is 5.01 µM (active).
Turning to `Clc1ccc([C@H](Cn2ccnc2)OCc2csc3c(Cl)cccc23)c(Cl)c1`, the Potency is 0.794 µM (active) in assay [4]; 0.251 µM (active) in assay [6]; 1.41 µM (active) with 7G8; 5.1 µM (active) in the assay with GB4; 2 µM (active) with P93_24; 3.55 µM (active) in the assay on P94_40. Also, the Potency with PC26 was 6.42 µM (active); with W2, 2.28 µM (active). Further, the Potency result in assay [3] and in [2] was “inactive” each time.
For `C[C@H]1CC[C@@H]2[C@@H](C)[C@H]3[C@H](C[C@H]4[C@@H]5CC=C6C[C@@H](O[C@]7(O[C@H]8O[C@@H](C)[C@@H](O)[C@@H](O)[C@@H]8O)C[C@@H](O[C@@H]8O[C@H](CO)[C@@H](O)[C@H](O)[C@@H]8O)[C@@H](O)[C@H](CO)O7)CC[C@]6(C)[C@H]5CC[C@@]34C)N2C1`, the Potency entry in assay [4] and in [6] was “inactive” in each case.
Regarding `C[N+]12CCC(CC1)[C@@H](OC(=O)C(O)(c1ccccc1)c1ccccc1)C2`, the Potency result in the assay on 7G8, with AA1029, in the assay on CP335, in the assay with P93_24, in the assay on P94_40 and in the assay on TAB109 was “inactive” throughout. Moreover, the Potency result in the assay on W2 was “inactive”.
Turning to `CC[C@](C)(CN(C)C)OC(=O)c1ccccc1`, the Potency entry (in assay [1]; in [2]; with 7G8; in the assay on AA1029; in the assay on CP194; in the assay with CP211) was “inactive” throughout. Further, the Potency entry in the assay on CP215, in the assay on CP291, in the assay on P94_40, with PC26 and in the assay on TAB109 was “inactive” in each case. For the same compound, in the assay with W2, the Potency is 2.87 µM (active).
